The supplement of paper PMC10338343
± gives the standard deviation. In all, about 5,500 sequences were measured (“pre-steady-state target cleavage rate”: median about 0.1, highest 2% from about 0.64 on). This is one part of a sample in which the highest values are shown more often than they occur.

system: MIWI (PIWIL1) piRISC loaded with piRNA #2 (30 nt); assay: pre-steady-state target cleavage rate (min^-1); MIWI and MILI are mouse PIWI proteins and EfPiwi is from a freshwater sponge; tags in brackets are library labels; higher = faster piRNA-guided slicing of the target; settings: guide: piRNA #2 5'p-UUAGGUAACCCAGUAGAUCCAGAGGAAUUC; auxiliary factor: 500 nM mouse GTSF1
Method in brief: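 Cleave-'n-Seq: 1 nM active affinity-purified piRISC with one synthetic guide and 0.1 nM transcribed, DNA-blocked target RNA library were mixed, with or without 500 nM GTSF1 partner protein, in HEPES–potassium acetate buffer at 33 °C for 0–8 or 0–960 min. Uncleaved targets were sequenced and normalised to depth and to weakly complementary targets, three trials were pooled, and k3 was capped at 0.0001 min^-1. The pre-steady-state cleavage rate was fitted […].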

| Sequence | pre-steady-state target cleavage rate |
| --- | --- |
| CAAUUCCUCUGGAUUUACUGGGUUACCUAA | 0.681 ± 0.062 |
| GAAUUCCUCUCGUUCUACUGGGUUACCUAA | 0.793 ± 0.058 |
| CUAUUCCUCUGGAUCUACUGGUUACCUAA | 0.104 ± 0.026 |
| GAAUUCCUCUGGAUUACUGGGUUACCUAA | 0.413 ± 0.04 |
| CUUAACCUCUGGAUCUACUGGGUUACACUAA | 0.344 ± 0.042 |
| GAAUUCCACUGGAUCUACUGGGUUAGCUAA | 0.668 ± 0.12 |
| CUUAUCCUCUGGAUCUACUGGGUUACGUAA | 0.684 ± 0.049 |
| CAAUUCCUCUGCAUCUACUGGGUUACCUAA | 0.57 ± 0.049 |
| CAAUUCCUCAGCAUCUACUGGGUUACCUAA | 0.437 ± 0.044 |
| CUUAAGGAGAGGAUCUACUGGGUUACCUCA | 0.012 ± 0.0055 |
| GAAUUCCUCCGGAUCUACUGGGUUACCUAA | 0.407 ± 0.058 |
| CUUAACCUCUCGAUGUACUGGGUUACCUAA | 0.421 ± 0.029 |
| CUUUUCCUCUGCAUCUACUGCGUUACCUAA | 0.49 ± 0.037 |
| GAAUUCCUCUGCAUCUACUGCGUUACCUAA | 0.591 ± 0.054 |
| CUUAUCCUCUCGUUCUACUGGGUUACCUAA | 0.41 ± 0.039 |
| GAAUUCCUCUGGAUUUACUGGGUUACCUAA | 0.425 ± 0.073 |
| GAAUUCCUCUCGAUCUACUGGGUUACCUAA | 0.642 ± 0.068 |
| CAUUUCCUCUCGAUCUACUGGGUUACCUAA | 0.808 ± 0.052 |
| CUUUUCCUCAGGAUCUACUGGGUUACCUAA | 0.578 ± 0.054 |
| CUUUUCCUCUGGAUCUACUGCGUAACCUAA | 0.174 ± 0.032 |
| GAAUUCCUCUGGAUGUACUGGGUUACCUAA | 0.352 ± 0.045 |

| Sequence | pre-steady-state target cleavage rate |
| --- | --- |
| GAAUUCCUCUCGAUCUACUGGGUUACCAAA | 0.564 ± 0.067 |
| CUAUUCCUCUGGAUCUACUGGGUUACCUAAA | 0.333 ± 0.047 |
| GAAUUCCUCUGGAUCUUCUGGGUUACCUAA | 0.274 ± 0.047 |
| CUUAUCCUCUGGAUCUACUGGGUUACAUAA | 0.742 ± 0.048 |
| CUAUUCCUGUGGAUCUACUGGCUUACCUAA | 0.0662 ± 0.017 |
| CAAUUCCUCUGGAUCUACUCGGUUUCCUAA | 0.0763 ± 0.028 |
| CUUAACCUCUCGAUCUACUGCGUUACCUAA | 0.614 ± 0.057 |
| CUAUUCCUCUGGCUCUACUGGGUUACCUAA | 0.612 ± 0.042 |
| CAAUUCCACUGGAUCUACUGGGUUACGUAA | 0.419 ± 0.081 |
| GAAUUCCUCUGGAUCUACUGGGUUAGCCUAA | 0.299 ± 0.036 |
| GAAUUCCUCUGGUCUACUGGGUUACCUAA | 0.301 ± 0.059 |
| CUUAAGGUCUGGAUCUUCUGGGUUACCAAA | 0.0379 ± 0.015 |
| CUUUUCCUCUGGAUCUACUGGGUUACCAUA | 0.437 ± 0.048 |
| CAAUUCCUCUGGAUCUGCUGGGUUACCUAA | 0.641 ± 0.08 |
| CUAUUCCUGACGAUCUACUGGGUUACCUAA | 0.133 ± 0.023 |
| CAAUUCCUCUGCUUCUACUGGGUUACCUAA | 0.653 ± 0.056 |
| CAAUUCGACUGGAUCUACUGGGUUACCUAA | 0.357 ± 0.05 |
| CUAUUCCUCUCGAUCUACUGCGUUACCUAA | 0.948 ± 0.092 |
| CUUAAGGAGUGGUUCUACUGGGUUACCUUA | 0.0165 ± 0.004 |
| CAAUUCCUCUGGAUCUACUGCGUUACCUAA | 0.593 ± 0.069 |
| CAAUACCUCUGGAUCUACUGCGUUACCUAA | 0.488 ± 0.063 |

| Sequence | pre-steady-state target cleavage rate |
| --- | --- |
| CAAUUCCUCUGGAUCUACUGGGUUACCUGA | 0.328 ± 0.086 |
| CUUAAGGACUGGAUCUACUGGGUUACCGUAA | 0.0402 ± 0.032 |
| CUUAAGGUCUGGAACUACUGGCUUACCUAA | 0.027 ± 0.022 |
| CUUUUCCUCUGGAUCUACUGGGAUUCCUAA | 0.087 ± 0.033 |
| GAAUUCCUCUGGAUCUACUGGGUGACCUAA | 0.244 ± 0.038 |
| CUUAAGGAGACCUUCCUACUGGGUUACCUAA | 0.00294 ± 0.0029 |
| CUUAUCCUCUGGAUCUAGUGGGAUACCUAA | 0.0912 ± 0.02 |
| CUAUUCCUCUGGAUCUACUGGGUUACAUAA | 0.739 ± 0.051 |
| GAAUUCCUCUGCAUCUACUGGGUUACCUAA | 0.421 ± 0.051 |
| CAAUUCCUCUCGAUCUACUGGGUUACCUUA | 0.69 ± 0.056 |
| GAAUUCCUCUGGAUCUACUGGGUUAACUAA | 0.674 ± 0.059 |
| CAAUUCCUCAGGAUCUACUGGGUUACCUAA | 0.695 ± 0.062 |
| GAAUUCCUCUGGAUCUACUGCGUUACCUAA | 0.469 ± 0.056 |
| GAAAUCCUCUGGAUCUACUGGGUUACGUAA | 0.532 ± 0.058 |
| CAAUUCCUCUGGAUCUACUGGGUUACCAUA | 0.518 ± 0.076 |
| GAAUUCCUCUGGUUCUACUGGGUUACCUAA | 0.678 ± 0.042 |
| CAAAUCCUCUGGAUCUACUGGGUUACCUAA | 0.47 ± 0.069 |
| CUUAAGGUCUGGAUCUACUCGGUUACCUAA | 0.0416 ± 0.02 |
| GAAUACCUCUGGAUCUACUGGGUAACCUAA | 0.168 ± 0.035 |
| CUAUUCCUGUGGAUCUACUGGGUUACGUAA | 0.47 ± 0.052 |
| CUUAAGCUCUGGAUCUACUGGGUAACCAAA | 0.0234 ± 0.0094 |

| Sequence | pre-steady-state target cleavage rate |
| --- | --- |
| CAAUUCCUCUGGCUCUACUGGGUUACCUAA | 0.66 ± 0.04 |
| CUUAAGGAGUGGAUCUACACCGUUACCUAA | 0.0034 ± 0.0022 |
| CUUAAGGACUCGAUCUACUGGGUUAGCUAA | 0.00705 ± 0.0047 |
| CUUAACCUCUGGAUCAACUCGGUUACCUAA | 0.0679 ± 0.013 |
| GAAUUCCUCUGGAUCUUCUGGGAUACCUAA | 0.108 ± 0.018 |
| CAAAUCCUCUGGAUCUACUGGGUUACGUAA | 0.555 ± 0.064 |
| CUUAACCCUGGAUCUACUGGGUUACCUAA | 0.326 ± 0.033 |
| GAAUUCCUCUAGGAUCUACUGGGUUACCUAA | 0.348 ± 0.074 |
| CUUAAGGACUGGAUCUACAGCGUUACCUAA | 0.00714 ± 0.0051 |
| CUAUUCCUCUCGAUCUACUGGGUUACCUAA | 0.734 ± 0.063 |
| GAAUUCCACUCGAUCUACUGGGUUACCUAA | 0.564 ± 0.056 |
| CAAUUCCUCUGGAUCUACAGGGUUUCCUAA | 0.178 ± 0.026 |
| CAAUUCCUGUGGAUCUACUGGGUUACGUAA | 0.428 ± 0.075 |
| GAAUUCCUCUGGAUCUACUGGGUUUGGUAA | 0.244 ± 0.061 |
| CUUAAGGUCUGGAUCUUCUGGGUAACCUAA | 0.0193 ± 0.011 |
| CUAUUCCUCUGGAUGUACUGGGUUACCUAA | 0.533 ± 0.041 |
| CUUUUCCUCUGGAUCAACUGGGUUUCCUAA | 0.165 ± 0.034 |
| CUUAUCCAUCUGGAUCUACUGGGUUACCUAA | 0.508 ± 0.051 |
